RPL19A TOR yeast = modulators of TOR pathway RPL19A-GFP in S. cerevisiae; S. cerevisiae RPL19A-GFP strain, flow cytometry, 3 h; active compounds read low; percent response vs DMSO, % at 10 µM; actives 0.3% (n = 330,000); AID 2025;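 active = percent response vs DMSO below 50%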;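 also: median channel GFP fluorescence of the barcoded RPL19A-GFP strain; ratio of sample median GFP to plate DMSO average so 100% = DMSO; lower means less RPL19A-GFP as with rapamycin TOR inhibition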
CIT2-GFP yeast = alters CIT2-GFP fluorescence in TOR pathway yeast screen; actives 0.065% (n = 320,000); S. cerevisiae CIT2-GFP strain, flow cytometry, 3 h; 100 means same as DMSO wells; GFP response vs DMSO, % at 10 µM;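 active = GFP response relative to DMSO above a set limit, near the screen mean plus 3 SD, cut at about 150% in these data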;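 also: ratio of well median GFP fluorescence to mean of DMSO wells on the plate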
LAP4 TOR yeast = alters LAP4-GFP fluorescence in TOR pathway yeast screen; S. cerevisiae LAP4-GFP multiplex, flow cytometry GFP, 3 h; median GFP as percent of DMSO wells; GFP response vs DMSO, % at 10 µM; actives 0.34% (n = 320,000); AID 2023;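 active = GFP response vs DMSO above a set limit, about the screen mean plus 3 SD, cut at about 150% in these data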
VLA-4 inh = inhibition in a human VLA-4 binding assay; P13612; VLA-4 expressing cells, ligand binding flow cytometry; inhibition, % (about 7 µM as worked out from the volumes in the protocol); actives 0.2% (n = 330,000); in the data active = inhibition above about 50%
MEP2-GFP yeast = modulators of TOR pathway MEP2-GFP in S. cerevisiae; S. cerevisiae MEP2-GFP strain, flow cytometry GFP, 3 h; 100% = DMSO control level; GFP response vs DMSO, % at 10 µM; actives 0.51% (n = 330,000);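 active = GFP response versus DMSO above a set limit, roughly screen mean plus 3 SD, cut at about 180% in these data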;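 also: median GFP fluorescence of the barcode-gated MEP2-GFP cells per well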
AGP1-GFP MLPCN = alters AGP1-GFP fluorescence in TOR pathway yeast screen. S. cerevisiae AGP1-GFP multiplex flow cytometry, 3 h; GFP as percent of DMSO wells. GFP response vs DMSO, % at 10 µM. actives 0.02% (n = 320,000);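 active = GFP response relative to DMSO above a set limit, near screen average plus 3 SD, cut at about 150% in these data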;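 also: median GFP channel fluorescence of the gated AGP1 strain per well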
LAP4 cherry2 = second confirmation of modulators of TOR reporter LAP4-GFP in yeast. shares compounds with LAP4 TOR yeast. S. cerevisiae LAP4-GFP strain, flow cytometry GFP, 3 h. GFP response vs DMSO, % at 10 µM. actives 20% (n = 590). AID 2621;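 active = GFP signal as percent of the solvent control above about 150%, meaning raised reporter expression, limit read from the data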;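 also: ratio of well median GFP fluorescence to plate DMSO mean so 100% = DMSO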
MEP2 cherry2 = reconfirmed MEP2-GFP TOR pathway modulator in yeast. AID 2622. actives 10% (n = 590). GFP response vs DMSO, % at 10 µM. S. cerevisiae MEP2-GFP strain, flow cytometry GFP, 3 h. shares compounds with LAP4 TOR yeast;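 active = GFP signal above 150% of the solvent control wells, that is a rise of more than half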;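 also: median channel GFP fluorescence of all gated yeast cells per well; ratio of median GFP to plate DMSO average so 100% = DMSO level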
RPL19A GFP CP2 = reconfirmed modulator of RPL19A-GFP TOR reporter in yeast | GFP response vs DMSO, % at 10 µM | S. cerevisiae RPL19A-GFP strain, flow cytometry GFP, 3 h; active compounds read low; 100% means same as DMSO wells | shares compounds with LAP4 TOR yeast | actives 3% (n = 590);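 active = under 65% GFP response relative to DMSO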;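 also: median GFP channel fluorescence per well over the all cells gate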
CIT2 GFP CP2 = reconfirmed modulator of CIT2-GFP TOR reporter in yeast; shares compounds with LAP4 TOR yeast; S. cerevisiae CIT2-GFP strain, flow cytometry GFP, 3 h; DMSO control wells read 100%; GFP response vs DMSO, % at 10 µM; actives 8% (n = 590); AID 2624;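 active = GFP response vs DMSO above about 150%, limit read from the data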;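 also: median green fluorescence per well over all gated yeast cells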
AGP1-GFP pick2 = yeast AGP1-GFP TOR reporter modulation, second cherry pick | shares compounds with LAP4 TOR yeast | S. cerevisiae AGP1-GFP strain, flow cytometry GFP, 3 h | percent response vs DMSO, % at 10 µM | 590 tested, under 10 active;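 active = over 150 percent of DMSO response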;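 also: median GFP channel fluorescence over all cells without mother daughter split; sample median GFP divided by mean DMSO control so 100% equals DMSO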
s288c autofluor = counter-screen for compound autofluorescence in yeast s288c cells. AID 2757. fluorescence change (kMESF span) at 33 µM. shares compounds with LAP4 TOR yeast. 610 tested, under 10 active. S. cerevisiae s288c, 520 nm autofluorescence, flow cytometry, 3 h; active compounds read high; zero means same as solvent-only cells;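 active = fluorescence span over the dose series, or activity score, above about 33, limit read from the data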
Active calls of the source: *; i = inactive; · = not tested or not shown. An excerpt weighted towards active compounds, which were near 1.1% of everything screened.

SMILES | RPL19A TOR yeast | CIT2-GFP yeast | LAP4 TOR yeast | VLA-4 inh | MEP2-GFP yeast | AGP1-GFP MLPCN | s288c autofluor | others
C=C1CCN([C@@H](C)C(=O)OCc2cccc(C)c2)S(=O)(=O)c2ccccc21 | 98 | 125 | 153* | -16 | 98 | 92 | · | LAP4 cherry2=99;MEP2 cherry2=98;RPL19A GFP CP2=100;CIT2 GFP CP2=98;AGP1-GFP pick2=97
N/C(Cc1ccc(Cl)cc1Cl)=N\OC(=O)c1cccs1 | 77 | 130 | 217* | -4 | 111 | 47 | 1.4 | LAP4 cherry2=197*;MEP2 cherry2=159*;RPL19A GFP CP2=84;CIT2 GFP CP2=186*;AGP1-GFP pick2=75
CCc1nnc(NC(=O)c2ccc(-c3cccc(C(F)(F)F)c3)o2)s1 | 101 | 97 | 104 | 5 | 99 | 98 | ·
Cc1ccc(NC(=O)c2ccc(N3CCCC3=O)cc2)cc1S(=O)(=O)N1CCCCC1 | 109 | 97 | 102 | 1 | 102 | 112 | ·
O=C(CNCc1ccccc1Cl)NCc1ccco1 | 99 | 96 | 110 | 3 | 102 | 97 | ·
O=C(Nc1ccc(S(=O)(=O)NC2=NCCCCC2)cc1)c1ccc(Cl)cc1Cl | 99 | 103 | 106 | -7 | 101 | 109 | ·
COc1cccc(N=Cc2nc(-c3ccccc3)oc2OC(C)=O)c1 | 99 | · | · | 3 | 89 | · | -0.2
CCCCn1c(N)c(N(Cc2ccccc2OC)C(=O)CN2C(=O)NC3(CCCC3)C2=O)c(=O)[nH]c1=O | 98 | 102 | 110 | -7 | 99 | 103 | ·
O=C(c1ccc(Cl)cc1)N1CCN(c2cccc3[nH]ccc23)CC1 | 65 | 91 | 259* | 0 | 87 | 98 | -0.2
CCOc1ccccc1C(=O)Nc1nnc(Cc2ccc(OC)c(OC)c2)s1 | 103 | 99 | 89 | 3 | 103 | 94 | ·
Nc1nnc(SCc2ccc(F)cc2Cl)s1 | 104 | 105 | 100 | 3 | 102 | 110 | ·
NC(=O)COc1ccc(C(=O)/C=C2/C(=O)Nc3ccccc32)cc1 | 94 | 109 | 103 | 8 | 91 | 105 | 0.91
CCCc1cc(N2CCN(c3ccccn3)CC2)n2nc(C)c(-c3ccccc3)c2n1 | 101 | 101 | 103 | 0 | 103 | 101 | 0
CN(C(=O)COC(=O)c1ccc2c(c1)OCO2)C1CCCCC1 | 103 | 105 | 93 | 14 | 98 | 99 | ·
O=[N+]([O-])c1c(Nc2ccccn2)cc(Cl)c2nonc12 | 162 | 456* | 674* | -10 | 951* | 134 | 37*
O=C(O)CC1c2ccccc2CCN1S(=O)(=O)c1cccs1 (stereo not drawn) | 76 | 107 | 119 | -255 | 106 | 116 | ·
COc1ccc(N2C(=NC(=O)C3CCCO3)SC3CS(=O)(=O)CC32)cc1 (stereo not drawn) | 98 | 98 | 98 | -2 | 99 | 98 | ·
CCOc1cc(/C=C\c2[nH]c(=O)[nH]c(=O)c2[N+](=O)[O-])ccc1OC(C)CC (stereo not drawn) | 97 | 93 | 85 | 10 | 101 | 89 | ·
Cc1cccc(NC(=O)c2nc[nH]c2C(=O)N[C@@H](C)C(=O)OC(C)(C)C)c1 | 97 | 77 | 160* | -22 | 90 | 78 | · | LAP4 cherry2=110;MEP2 cherry2=98;RPL19A GFP CP2=94;CIT2 GFP CP2=92;AGP1-GFP pick2=95
O=C(O)c1ccc(-c2ccc(Cl)cc2Cl)o1 | 81 | 76 | 98 | 18 | 93 | 69 | ·
O=C1c2ccccc2C(=O)C2OC12 (stereo not drawn) | 79 | 88 | 163* | 13 | 132 | 98 | 2.1
O=c1c2ccccc2oc2cc(C#CC3(O)CCCCC3)ccc12 | 100 | 80 | 153* | 2 | 92 | 84 | · | LAP4 cherry2=106;MEP2 cherry2=114;RPL19A GFP CP2=95;CIT2 GFP CP2=107;AGP1-GFP pick2=93
CC1=C/C(=N\OS(=O)(=O)c2ccccc2)C(C)=CC1=O | 87 | 87 | 234* | 7 | 107 | 97 | 15
Cc1cc(Cl)ccc1N(CC(=O)NCCSCc1ccco1)S(C)(=O)=O | 60 | 100 | 98 | -5 | 166 | 45 | · | LAP4 cherry2=101;MEP2 cherry2=96;RPL19A GFP CP2=102;CIT2 GFP CP2=117;AGP1-GFP pick2=96
O=C(O)c1ccc2oc(=O)c(S(=O)(=O)c3ccc(F)cc3)cc2c1 | 93 | 102 | 92 | 6 | 89 | 94 | ·
SMILES | RPL19A TOR yeast | CIT2-GFP yeast | LAP4 TOR yeast | VLA-4 inh | MEP2-GFP yeast | AGP1-GFP MLPCN | s288c autofluor | others
CCOC(=O)C1=C(O)c2ccccc2C(=O)/C1=C\c1ccc(C)cc1 | 82 | 80 | 186* | · | 111 | 72 | 41* | LAP4 cherry2=187*;MEP2 cherry2=221*;RPL19A GFP CP2=100;CIT2 GFP CP2=162*;AGP1-GFP pick2=93
CC(C)(C)C1CCC(=NNC(=O)C(=O)NCc2ccco2)CC1 (stereo not drawn) | 60 | 84 | 88 | 12 | 115 | 83 | · | LAP4 cherry2=96;MEP2 cherry2=98;RPL19A GFP CP2=99;CIT2 GFP CP2=105;AGP1-GFP pick2=100
O=C1C=CC(=O)N1c1cccc(-c2ccccc2)c1 | 65 | 61 | 206* | 27 | 98 | 77 | 1.8
COc1cc(NC(=O)c2cccc(C)c2)ccc1NC(=O)c1cc2ccccc2o1 | 107 | 101 | 91 | -295 | 113 | 99 | 0.1
Cc1ccc(NC(=O)c2cc(S(=O)(=O)N3CCCCC3)c[nH]2)cc1C | 100 | 99 | 104 | 47 | 98 | 103 | ·
CCCN1CCc2c(sc(NC(=S)NC(=O)c3ccccc3)c2C#N)C1 | 112 | 157* | 139 | -141 | 129 | 100 | 1.6
CC(=O)Nc1ccc(Nc2cc(C)nc3c(-c4ccc(Cl)cc4)cnn23)cc1 | 97 | 100 | 102 | -13 | 95 | 92 | ·
COc1ccc(C(=O)/C=C2/C(=O)Nc3ccccc32)cc1OC | 108 | 102 | 95 | 5 | 103 | 105 | -2.1
O=C(COC(=O)c1ccccc1C(=O)OCC(=O)NCCc1c[nH]c2ccccc12)NCCc1c[nH]c2ccccc12 | 97 | 131 | 155* | -22 | 95 | 96 | · | LAP4 cherry2=102;MEP2 cherry2=98;RPL19A GFP CP2=97;CIT2 GFP CP2=102;AGP1-GFP pick2=99
O=C(CCS(=O)(=O)c1ccccc1)Nc1nc(-c2ccccn2)cs1 | 97 | 93 | 97 | -10 | 97 | 96 | -0.1 | LAP4 cherry2=104;MEP2 cherry2=101;RPL19A GFP CP2=99;CIT2 GFP CP2=100;AGP1-GFP pick2=100
O=C(CNC(=O)c1ccc(Cl)cc1)NNc1c(F)c(F)cc(F)c1F | 103 | 114 | 98 | 2 | 112 | 106 | ·

Screening results deposited in PubChem BioAssay by NMMLSC.
